Screening data: PubChem, Broad Institute
aSyn UTR act: Activators via SNCA 5'UTR binding, MLPCN | alpha-synuclein 5'UTR reporter, activators screen | AID 1814, 2009 | 7.1% of 300,000 active | activity score, % (tested at 7.5 µM), hits read low; in the data active = activity score below about -60%
Active calls of the source: *. A selection follows.

SMILES	aSyn UTR act
CC(/C=N/NC(=O)c1cc(-c2ccncc2)nc2ccccc12)=C\c1ccco1	86
Cc1ccc(-c2nc3cccnc3s2)cc1NC(=O)c1ccco1	-198*
CCOc1ccc(NC(=O)C(c2ccccn2)N(C(=O)CCl)c2ccc(F)cc2)cc1 (configuration not stated)	-71*
Cc1ccc(NC(=S)Nc2cccc3ccccc23)cc1	-65*
O=C(NCCc1ccccc1)c1n[nH]c2ccccc12	-144*
CCSc1nsc(NC(=O)Nc2ccccc2F)n1	-183*
C(#Cc1ccccc1)Cn1nnc2ccccc21	-98*
CCCCCCCn1c2c(c(=N)c3c1CCC3)CCCC2	83
CCOc1ccc(N/C(N)=N/c2nc(CSc3nnc(C)s3)cc(=O)[nH]2)cc1	84
O=C(Nc1ccc2nc(-c3cccs3)[nH]c2c1)c1cccs1	-223*
O=[N+]([O-])c1ccc(O)c(/C=N/Nc2ccccc2Cl)c1	-85*
CCCOc1ccc(N2C(=O)CC(N(O)c3ccccc3)C2=O)cc1 (configuration not stated)	-77*
Nc1ccc(C(=O)c2ccc3c(c2)OCCO3)cc1N	-166*
COc1ccc(C(=O)NC(=O)Nc2ncccc2C)cc1	-139*
COc1cccc2sc(/N=C/N(C)C)nc12	-81*
CCCOc1ccc(C(=O)Nc2ccccc2[N+](=O)[O-])cc1	-401*
CCOc1cccc(C(=O)NC2CCCCC2)c1	-67*
O=C(NCCCN1CCOCC1)C(=O)N/N=C/c1c2ccccc2cc2ccccc12	67
CCSc1cnn(-c2ccccc2)c(=O)c1Cl	-92*
CN(/N=C/c1ccncc1)c1cnc2ccccc2n1	-206*
Cc1ccc(NC2=C(Cl)C(=O)N(C3CCCCC3)C2=O)cc1	-124*
Nc1nc(-c2ccc(Br)s2)c(Br)s1	-77*
CCOc1ccccc1NC(=O)/C=C/c1ccccc1[N+](=O)[O-]	-88*
Cc1ccc(NC(=O)c2ccc3snnc3c2)cc1	-226*
O/N=C/c1cc(Br)ccc1OCc1ccc(F)cc1	-79*
SMILES	aSyn UTR act
c1ccc2sc(N3CCOCC3)nc2c1	-65*
CSc1nnc(-c2ccc(Cl)cc2Cl)o1	-120*
O=C(Oc1ccc(-c2cnc3ccccc3n2)cc1)c1ccc(Br)o1	-117*
O=C(CC(=O)c1ccccc1)Nc1cccnc1Cl	-119*
O=C(N/N=C/c1ccccc1Cl)c1cccc(F)c1	-138*
CCCCC(=O)N/N=C(C)/C=C/c1ccccc1F	-76*
CN(C)c1cccc(C(=O)NC2CCCCCC2)c1	-118*
Fc1ccccc1N1CCN(c2cnc3ccccc3n2)CC1	-70*
Cc1cc(C)n(-c2nc(-c3cccc(Cl)c3)cs2)n1	-102*
CCc1ccc(/C=C/C(=O)c2cc(Br)ccc(=O)c2O)cc1	72
O=C(O)c1ccc(-c2noc(-c3ccccc3Cl)n2)cc1	-97*
COCC(C)NC(=O)c1cc(-c2ccccc2OC)on1 (configuration not stated)	-102*
COc1cccc(OCC(=O)O/N=C(\N)c2ccncc2)c1	-90*
CCCCn1cnc2c([nH]c3cc(OC)ccc32)c1=O	-129*
Cc1ccc(Cl)c2sc(NC(=O)C3=COCCO3)nc12	-79*
CC(=O)c1sc2nc(-c3ccco3)ccc2c1N	-81*
O=C(NC1CCCCC1)c1cc(-c2cccs2)on1	-161*
O=C(COc1ccccc1Cl)Nc1cccnc1	-128*
[O-]/[N+](=C\c1ccco1)c1ccc(Cl)cc1	-164*
N#C/C(=C/c1ccc(N2CCCCC2)o1)C(=O)Nc1ccc(Cl)cc1	-152*
COc1ccc(OCCN2C(=O)c3cccc(N)c3C2=O)cc1	-98*
CC1CCN(C(=O)CSc2nc3ccccc3[nH]2)CC1	-105*
CCOc1cccc(C(=O)Nc2nccs2)c1	-173*
Cc1cc(C)n(-c2nc3ccccc3s2)n1	-168*
CC(Cc1ccccc1)NC(=O)c1ccc([N+](=O)[O-])cc1 (configuration not stated)	-90*
SMILES	aSyn UTR act
CCCc1cc(C(=O)Nc2ccccc2C(=O)OC)no1	-71*
COc1ccc(C(=O)Nc2cccc(-c3ccc(N4CCOCC4)nn3)c2)cc1OC	-70*
CCCCCC(=O)N/N=C(\C)c1ccccn1	67
COCCCNC(=O)CCC(=O)Nc1ccc2nc(N3CCOCC3)cc(C)c2c1	-86*
N/C(=N\OC(=O)c1cccc(Br)c1)c1ccncc1	-138*
CCC(C)NC(=O)c1cn(-c2cccc(C)n2)cn1 (configuration not stated)	-110*
CCS/C(N)=N/N=C/c1cc(C)ccc1O	-82*
Cc1cc2nc(-c3ccc(SCC(=O)Nc4ccc(S(=O)(=O)NC5CC5)cc4)nc3)[nH]c2cc1C	-116*
CC1=C(CC(=O)c2ccccc2)C(=O)c2ccccc2C1=O	-79*
CCCCCc1nc2c(C#N)c(-c3ccc(Cl)cc3)ccn2n1	-65*
CC1=CN2C(=N)/C(=C/c3ccc(C)o3)C(=O)N=C2S1	-80*
CCNC(=O)O/N=C(\C)c1sc(-c2ccc(Cl)cc2)nc1C	-77*
O=C(N/N=C/C(Cl)=C\c1ccccc1)c1cccs1	-92*
N#C/C(=C\c1cn(Cc2ccccc2)c2ccccc12)C(=O)NCc1ccco1	68
Cc1ccc2nc(-c3cc(N)cc(N)c3)oc2c1	62
O=[N+]([O-])c1cc(-c2cnc3ccccc3n2)ccc1Oc1ccc(Cl)cc1	-65*
Fc1ccc(-c2csc(N3CCSCC3)n2)cc1	-63*
C=CCc1ccc(OCc2ccc(C(=O)Nc3ccc(NC(C)=O)cc3)o2)c(OC)c1	-74*
Cc1cccc(OCC2=NS(=O)(=O)c3ccccc3N2)c1	-93*
O=C(NCc1ccco1)c1ccc(Oc2ccccc2)cc1	-87*
c1ccc(Cn2c(-c3cncs3)nc3ccccc32)cc1	-92*
CC(=O)OCC1OC(n2cc(F)c(=O)[nH]c2=O)C(OC(C)=O)C1OC(C)=O (configuration not stated)	-181*
O=C(N/N=C/c1ccc(Cl)cc1Cl)c1cccc(F)c1	-212*
CC(=O)Nc1ccccc1/C=C/c1ccc2c(C)ccc(O)c2n1	-64*
O=C(COc1ccc(Br)cc1Cl)NC(=S)Nc1ccccn1	-100*
SMILES	aSyn UTR act
CC(C)(C)NC(=O)C(=O)NNC(=O)c1cccc(F)c1	-89*
O=C(Cc1ccc(Cl)cc1)N1CCc2ccccc2C1	-160*
CN1CCc2c(sc3c2C(=O)NC(c2cccc(OC(=O)c4cccs4)c2)N3)C1 (configuration not stated)	-108*
CCOC(=O)c1cccc(OS(=O)(=O)Cc2ccccc2)c1	-63*
CC1CCc2sc(C(=O)NCc3ccccn3)cc2C1 (configuration not stated)	-112*
COc1ccc(OCc2cc(C(=O)NCc3cccc(C)n3)no2)c(Cl)c1	-65*
COc1cccc(-c2cc(C(=O)NCc3ccco3)no2)c1	-97*
Clc1ccc(-c2csc(N/N=C\c3cccnc3)n2)cc1	-77*
CC1CCCCC12NC(=O)N(CC(=O)NC(=O)Nc1ccc3c(c1)OCCO3)C2=O (configuration not stated)	-169*
Cc1nnc(N/N=C/c2ccc(-c3ccccc3F)o2)n1N	-107*
